Results from PubChem BioAssay (Tox21).
Records with an inconclusive call do not appear. Activity calls are given as the source filed them. Unless noted, calls follow the shape of the dose curve; as a rule, active = well fitted curve in the direction sought with a large enough effect in the repeat runs; inconclusive = weak or mixed curves; inactive = no such curve, though single readings can be large; an effect the other way counts as inactive or inconclusive.

What was measured:
[1] = qHTS assay for small molecule agonists of the p53 signaling pathway (AID 651631; calls by dose curve; also: nearly all actives have a fitted effect of over 15% in size)
How it was run: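 HCT-116 cells carrying a beta-lactamase reporter under p53 response elements were dosed with compound for 16 h at 37 °C. LiveBLAzer B/G FRET substrate was then added for 2 h at room temperature, and fluorescence intensity was read to detect pathway agonism.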

[2] = qHTS assay for small molecules that induce genotoxicity in human embryonic kidney cells expressing luciferase-tagged ATAD5 (AID 651632); also: nearly all actives have a fitted effect of over 15% in size
How it was run: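 Increased luciferase signal from ATAD5-tagged reporter cells indicates DNA-damage-driven ATAD5 induction. HEK293T cells are treated for 16 hr at 37C before detection with Amplite.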

[3] = qHTS assay for small molecule agonists of the p53 signaling pathway - cell viability (AID 651633; calls by dose curve;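 also: p53RE-bla HCT reporter cells with a stable beta-lactamase p53 reporter; series mostly up to about 83 µM; nearly all actives have a fitted effect of over 30% in size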)
How it was run: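 p53RE-bla cells, seeded at 4,000 per well and rested 5 h at 37 C/5% CO2, received compounds in DMSO for 16 h at 37 C. CellTiter-Glo was then added, and luminescence was read after 30 min at room temperature to gauge cytotoxicity.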

[4] = qHTS assay for small molecules that induce genotoxicity in human embryonic kidney cells expressing luciferase-tagged ATAD5 - cell viability (AID 651634; calls by dose curve; also: nearly all actives have a fitted effect of over 25% in size)
How it was run: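 Cytotoxicity counterscreen in HEK293T cells bearing an ATAD5-luciferase reporter: live-cell protease activity measured by CellTiter-Fluor fluorescence after 15.5 hr compound exposure.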

[5] = qHTS assay for small molecule disruptors of the mitochondrial membrane potential - cell viability (AID 720634; calls by dose curve;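 also: human HepG2 liver cancer cells; series mostly up to about 83 µM; nearly all actives have a fitted effect of over 20% in size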)
How it was run: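 After overnight attachment at 37 C, HepG2 cells received compound or DMSO vehicle for 1 hr. Viability is then taken from ATP-driven luminescence following a 30 min room-temperature CellTiter-Glo step.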

[6] = qHTS assay to test for compound auto fluorescence at 590 nm (red) in HepG2 cells (AID 720674)
How it was run: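 Compound auto-fluorescence is scored relative to Rose Bengal sodium, measured at 540/590 nm in live HepG2 cultures after 1 hr compound contact (37 C, 5% CO2).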

[7] = qHTS assay to test for compound auto fluorescence at 535 nm (green) in HepG2 cells (AID 720675)
[8] = qHTS assay to test for compound auto fluorescence at 460 nm (blue) in HEK293 cells (AID 720678)
How it was run: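 Measured: blue fluorescence (Ex 405/Em 460 nm) of compound-treated HEK293 cells, incubated overnight at 37C with 5% CO2 and scaled to triamterene equivalents.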

[9] = qHTS assay for small molecule disruptors of the mitochondrial membrane potential (AID 720635); also: potency is read from the fitted curve at half-maximal effect
How it was run: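 HepG2 cells (2,000/well) attached overnight at 37C, then took compound for 1 hr at 37C, 5% CO2. Mito-MPS dye was added for 30 min; fluorescence was read at 490/535 nm (monomers) and 540/590 nm (aggregates).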

[10] = qHTS assay to test for compound auto fluorescence at 590 nm (red) in HEK293 cells (AID 720679)
How it was run: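 Using HEK293 cells at 2,000 per well, the screen added 23 nL of each compound after cell attachment and incubated overnight (37C, 5% CO2). The plate reader then captured red-label fluorescence, Ex/Em 540/590nm.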
% is scaled to controls: 0 for no effect and ±100 for the full control effect.

CCCCCOC(=O)CCC
inactive: outcome [1] | Potency [2] | outcome [3] | Potency [4] | outcome [5] | outcome [6] | outcome [7] | outcome [8]

Cc1cc(C(C)(C)C)c(O)c(C)c1CC1=NCCN1
inactive: outcome [1] | Potency [2] | outcome [3] | Potency [4] | outcome [5] | Potency [9] | outcome [6] | outcome [7] | outcome [8] | outcome [10]

CCOC(=O)c1ncn2c1CN(C)C(=O)c1cc(F)ccc1-2
inactive: outcome [1] | Potency [2] | outcome [3] | Potency [4] | outcome [5] | Potency [9] | outcome [6] | outcome [7] | outcome [8] | outcome [10]

Nc1ccc(S(=O)(=O)Nc2ccc(Cl)nn2)cc1
inactive: outcome [1] | Potency [2] | outcome [3] | Potency [4] | outcome [5] | Potency [9] | outcome [6] | outcome [7] | outcome [8] | outcome [10]

CCN1CCc2nc(N)oc2CC1
inactive: outcome [1] | Potency [2] | outcome [3] | Potency [4] | outcome [5] | Potency [9] | outcome [6] | outcome [8] | outcome [10]

COc1ccc(C2CNC(=O)C2)cc1OC1CCCC1 (stereo not drawn)
inactive: outcome [1] | Potency [2] | outcome [3] | Potency [4] | outcome [5] | Potency [9] | fluorescence, relative to Rose Bengal [6] -0.195% [at 18.6 µM] | fluorescence, % of fluorescein control [7] 0.104% [at 18.6 µM] | fluorescence, % of triamterene [8] 0.004% [at 18.6 µM] | fluorescence, % of fluorescent control [10] -0.255% [at 18.6 µM]

COC(=O)[C@@H]1[C@H]2C[C@H]3c4[nH]c5ccccc5c4CCN3C[C@@H]2CC[C@@H]1O
inactive: outcome [1] | Potency [2] | outcome [3] | Potency [4] | outcome [5] | Potency [9] | outcome [6] | outcome [7] | outcome [8] | outcome [10]

CCOC(=O)[C@H](CCc1ccccc1)N[C@@H](C)C(=O)N1C(=O)N(C)C[C@H]1C(=O)O
inactive: outcome [1] | Potency [2] | outcome [3] | Potency [4] | outcome [5] | Potency [9] | outcome [6] | outcome [7] | outcome [8] | outcome [10]

CN1C(C)(C)CCCC1(C)C
inactive: outcome [1] | Potency [2] | outcome [3] | Potency [4] | outcome [5] | Potency [9] | outcome [6] | outcome [7] | outcome [8]

CC(=C(CCOC(=O)C(C)C)SSC(CCOC(=O)C(C)C)=C(C)N(C=O)Cc1cnc(C)nc1N)N(C=O)Cc1cnc(C)nc1N
inactive: outcome [1] | Potency [2] | outcome [3] | Potency [4] | outcome [5] | Potency [9] | outcome [6] | outcome [8] | outcome [10]

CCCCCCCC/C=C\CCCCCCCC(=O)OCCCC
inactive: outcome [1] | Potency [2] | outcome [3] | Potency [4] | outcome [5] | fluorescence, relative to Rose Bengal [6] 0.139% [at 18.6 µM] | fluorescence, % of fluorescein control [7] -0.0204% [at 18.6 µM] | fluorescence, % of triamterene [8] -0.0584% [at 18.6 µM]

Nc1ccc2cc(S(=O)(=O)O)cc(O)c2c1
inactive: outcome [1] | Potency [2] | outcome [3] | Potency [4] | outcome [5] | Potency [9] | outcome [6] | outcome [7] | outcome [8] | outcome [10]

CC(C(=O)O)c1ccc2c(c1)CC(=O)c1ccccc1S2 (stereo not drawn)
inactive: outcome [1] | Potency [2] | outcome [3] | Potency [4] | Potency [9] | outcome [6] | outcome [8] | outcome [10]

CCCCCCCCCC(C)=O
inactive: outcome [1] | Potency [2] | outcome [3] | Potency [4] | outcome [6] | outcome [7] | outcome [8] | outcome [10]

Cc1ccsc1/C=C/C1=NCCCN1C
inactive: outcome [1] | Potency [2] | outcome [3] | Potency [4] | Potency [9] | fluorescence, relative to Rose Bengal [6] 0.162% [at 18.6 µM] | fluorescence, % of fluorescein control [7] 0.0988% [at 18.6 µM] | fluorescence, % of triamterene [8] -0.421% [at 18.6 µM]

COc1ccc(-c2cc(=O)c3c(O)cc(O[C@@H]4O[C@H](CO[C@@H]5O[C@@H](C)[C@H](O)[C@@H](O)[C@H]5O)[C@@H](O)[C@H](O)[C@H]4O)cc3o2)cc1O
inactive: outcome [1] | Potency [2] | outcome [3] | Potency [4] | outcome [6] | outcome [8] | outcome [10]

OCCCCC(O)CO (stereo not drawn)
inactive: outcome [1] | Potency [2] | outcome [3] | Potency [4] | Potency [9] | outcome [6] | outcome [7] | outcome [8]

O=C(OCc1ccccc1)C(=O)OCc1ccccc1
inactive: outcome [1] | Potency [2] | outcome [3] | Potency [4] | Potency [9] | outcome [6] | outcome [7] | outcome [8] | outcome [10]

Cc1cc(Cl)c(C)cc1Cl
inactive: outcome [1] | Potency [2] | outcome [3] | Potency [4] | outcome [5] | outcome [6] | outcome [7] | outcome [8] | outcome [10]

CCCCOCCOC(=O)COc1nc(Cl)c(Cl)cc1Cl
inactive: outcome [1] | Potency [2] | outcome [3] | Potency [4] | outcome [6] | outcome [7] | outcome [8] | outcome [10]

CCCCCCCCC1CCC(=O)O1 (stereo not drawn)
inactive: outcome [1] | Potency [2] | outcome [3] | Potency [4] | outcome [6] | outcome [7] | outcome [8] | outcome [10]

CN=C(NC#N)Nc1ccc(C2=NNC(=O)CC2C)cc1 (stereo not drawn)
inactive: outcome [1] | Potency [2] | outcome [3] | Potency [4] | Potency [9] | outcome [6] | outcome [7] | outcome [8] | outcome [10]

O=C(c1ccc(O)cc1)c1ccc(O)c(O)c1O
active: Potency [9] 27.4 µM
inactive: outcome [1] | Potency [2] | outcome [3] | outcome [6] | outcome [7] | outcome [8] | outcome [10]
